# Experimental data taken from paper PMC13423814.
# Legend:
# [1] = target: 26S proteasome non-ATPase regulatory subunit 5 (UniProt Q16401)
# Histone H2B type 1-L = Histone H2B type 1-L (UniProt Q99880)
# [2] = target: Large ribosomal subunit protein eL28 (UniProt P46779)
# Twinfilin-1 = Twinfilin-1 (UniProt Q12792)
# [3] = target: Heterochromatin protein 1-binding protein 3 (UniProt Q5SSJ5)
# Chain of Histone H2A.V, Q71UI9 (Q71UI9 whole entry): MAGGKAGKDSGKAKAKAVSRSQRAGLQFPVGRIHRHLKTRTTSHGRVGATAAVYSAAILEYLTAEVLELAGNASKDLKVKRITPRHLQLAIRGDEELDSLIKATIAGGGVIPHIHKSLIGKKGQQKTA
# Chain of 26S proteasome non-ATPase regulatory subunit 5 (Q16401 whole entry): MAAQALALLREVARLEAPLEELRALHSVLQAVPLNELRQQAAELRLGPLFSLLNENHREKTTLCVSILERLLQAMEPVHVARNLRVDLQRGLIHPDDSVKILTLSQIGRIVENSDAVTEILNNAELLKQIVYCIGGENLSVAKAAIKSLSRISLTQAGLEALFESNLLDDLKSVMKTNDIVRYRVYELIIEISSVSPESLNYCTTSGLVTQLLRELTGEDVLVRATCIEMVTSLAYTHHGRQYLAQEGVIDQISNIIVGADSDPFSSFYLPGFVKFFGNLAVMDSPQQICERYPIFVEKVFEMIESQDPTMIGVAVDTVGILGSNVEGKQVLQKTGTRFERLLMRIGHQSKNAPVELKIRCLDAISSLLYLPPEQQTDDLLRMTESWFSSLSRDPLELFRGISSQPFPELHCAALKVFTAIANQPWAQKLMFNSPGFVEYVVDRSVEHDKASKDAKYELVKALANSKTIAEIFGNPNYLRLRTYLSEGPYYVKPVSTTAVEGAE
# Chain of 26S proteasome regulatory subunit 4, P62191 (P62191 whole entry): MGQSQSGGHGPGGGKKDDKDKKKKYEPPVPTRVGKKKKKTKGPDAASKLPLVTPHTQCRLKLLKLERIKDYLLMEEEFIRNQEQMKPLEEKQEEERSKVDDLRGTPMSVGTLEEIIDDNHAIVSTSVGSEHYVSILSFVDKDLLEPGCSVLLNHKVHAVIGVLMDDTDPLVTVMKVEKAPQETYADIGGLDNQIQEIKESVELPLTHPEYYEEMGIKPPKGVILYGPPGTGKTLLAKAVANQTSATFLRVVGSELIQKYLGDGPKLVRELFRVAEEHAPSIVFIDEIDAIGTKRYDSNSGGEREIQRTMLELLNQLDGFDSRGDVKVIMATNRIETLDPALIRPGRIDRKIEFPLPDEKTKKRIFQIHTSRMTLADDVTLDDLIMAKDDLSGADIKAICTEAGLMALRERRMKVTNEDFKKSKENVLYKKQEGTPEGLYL
substance,measurement,setting,value
"26S proteasome regulatory subunit 4, P62191",listed as a hit,[1],yes
"Histone H2A.V, Q71UI9",listed as a hit,Histone H2B type 1-L,yes
"Calmodulin-3, P0DP25",listed as a hit,[2],yes
"Actin, cytoplasmic 1, P60709",listed as a hit,Twinfilin-1,yes
"Histone H4, P62805",listed as a hit,[3],yes
